Source: the supplement of paper PMC5662767
Structures can show the parent of a compound that is named as a salt.

System: Drosophila S2 cl14 SmoIP sensor cells
Assay: normalized SmoIP GFP fluorescence (untreated unstimulated = 0%, untreated Hh-stimulated = 100%); higher = more Smo activation sensor fluorescence
Conditions: compound concentration: 2 uM, 24 h
[1] = stimulation: Hh conditioned medium (+Hh)
[2] = stimulation: mock conditioned medium (-Hh)
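Further: flow cytometry read-out as median GFP intensity of gated cells, compounds added 30 min before Hh-conditioned or mock medium, mock-treated cells serving as unstimulated baseline.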

SMILES | normalized SmoIP GFP fluorescence [1] [%] | normalized SmoIP GFP fluorescence [2] [%]
CC(C(O)c1ccc(O)cc1)N1CCC(Cc2ccccc2)CC1 (stereo not given) [ifenprodil-tartrate] | 103 | -5.15
CCOC(=O)[C@H](CCc1ccccc1)N[C@H]1CCCN2CCC[C@H](C(=O)O)N2C1=O [cilazapril-monohydrate-inhibace] | 111 | 6.28
Cc1cnc(Nc2ccc(OCCN3CCCC3)cc2)nc1Nc1cccc(S(=O)(=O)NC(C)(C)C)c1 | 173 | 8.54
COc1cc2c(cc1OC)[C@@H]1Cc3ccc(OC)c(OC)c3CN1CC2 [rotundine] | 160 | 12.5
O=c1ncn2nc(Sc3ccc(F)cc3F)ccc2c1-c1c(Cl)cccc1Cl | 79.3 | -2.64
O=C1CCc2cc(OCCCCc3nnnn3C3CCCCC3)ccc2N1 [Cilostazol] | 116 | 2.11
CCc1cccc2c3c([nH]c12)C(CC)(CC(=O)O)OCC3 (stereo not given) [Etodolac] | 104 | -3.17
O=C(NC[C@H](O)CO)c1ccncc1Nc1ccc(I)cc1F | 182 | 46.7
CN1CCN(C(c2ccccc2)c2ccccc2)CC1 [cyclizine-2hcl] | 104 | -5.15
O=C1C(=O)N(Cc2ccc(Cl)c(Cl)c2)c2ccccc21 [apoptosis-activator-2] | 103 | -2.82
CC(C)(Cc1ccc2ccccc2c1)NC[C@@H](O)COc1cccc(Cl)c1C#N | 157 | 12.8
O=C(Nc1ccc(-c2ccnc(Nc3ccc(N4CCOCC4)cc3)n2)cc1)C1CCCN1 (stereo not given) | 121 | 2.12
COc1cc2ncnc(Nc3ccc(O)c(Br)c3)c2cc1OC | 112 | -2.31
COc1ccc(-c2cc3c(C)nc(N)nc3n([C@H]3CC[C@H](OCCO)CC3)c2=O)cn1 | 87.2 | -29.5
Nc1ccn([C@H]2CC[C@@H](CO)O2)c(=O)n1 [Zalcitabine] | 114 | -12.4
C=CC(=O)Nc1cccc(Nc2nc(Nc3ccc(N4CCN(C(C)=O)CC4)cc3OC)ncc2C(F)(F)F)c1 | 61.9 | 44
C[C@H](NC(=O)Cc1cc(F)cc(F)c1)C(=O)N[C@H](C(=O)OC(C)(C)C)c1ccccc1 | 146 | 4.93
CCS(=O)(=O)Nc1ccc2c(c1)/C(=C(/Nc1ccc(CN3CCCCC3)cc1)c1ccccc1)C(=O)N2 [Hesperadin] | 94.8 | 12.7

SMILES | normalized SmoIP GFP fluorescence [1] [%] | normalized SmoIP GFP fluorescence [2] [%]
N#CC1(c2ccc(NC(=O)c3cccnc3NCc3ccncc3)cc2)CCCC1 [Apatinib-YN968D1] | 96.7 | -1.34
Cn1cc(-c2ccc3nnc(C(F)(F)c4ccc5ncccc5c4)n3n2)cn1 | 96.1 | -2.42
CC(C)(C)c1cnc(CSc2cnc(NC(=O)C3CCNCC3)s2)o1 | 131 | 66
CNC(=O)c1ccc2cc([C@@]3(O)CCn4cncc43)ccc2c1 | 104 | -1.56
CCc1nc(N)nc(N)c1-c1ccc(Cl)cc1 [Pyrimethamine] | 101 | 0.702
OC(CN1CCN(c2cccc(Cl)c2)CC1)C(c1ccccc1)c1ccccc1 (stereo not given) | 109 | -4.89
Nc1nc(Nc2ccc(S(N)(=O)=O)cc2)nn1C(=O)c1c(F)cccc1F | 205 | 67.9
Cn1c(=O)n(-c2ccc(C(C)(C)C#N)cc2)c2c3cc(-c4cnc5ccccc5c4)ccc3ncc21 | 113 | -5.01
CN1C(C(=O)Nc2ccccn2)=C(O)c2sc(Cl)cc2S1(=O)=O [lornoxicam-xefo] | 129 | -4.89
CC(C)C(=O)Oc1ccc(CO)cc1[C@H](CCN(C(C)C)C(C)C)c1ccccc1 [Fesoterodine-fumarate-Toviaz] | 110 | -4.53
Cc1ccc(C(=O)N(CCCN)[C@@H](c2oc3cc(Cl)ccc3c(=O)c2Cc2ccccc2)C(C)C)cc1 | 141 | 2.05
CN1CCC[C@@H]1Cc1c[nH]c2ccc(CCS(=O)(=O)c3ccccc3)cc12 [eletriptan-hydrobromide] | 106 | -2.71
Cc1cc(Nc2ncc(Cl)c(Nc3ccccc3S(=O)(=O)C(C)C)n2)c(OC(C)C)cc1C1CCNCC1 | 113 | 3.77
CNCCc1ccccn1 [betahistine-dihydrochloride] | 98.3 | -3.05
CN1C2CCCC1CC(NC(=O)c1nn(C)c3ccccc13)C2 (stereo not given) [Granisetron-Hydrochloride] | 103 | 3.72
Clc1ccc2c(c1)CCc1cccnc1C2=C1CCNCC1 [desloratadine] | 109 | 1.21
Cc1ccccc1C(OCCN(C)C)c1ccccc1 (stereo not given) [orphenadrine-citrate-norflex] | 142 | -11.7
